From the supplement of paper PMC10849652
Targets with a hit are over-represented here; the source holds about 7,900 in all. About 0.6% of all pairs of compound and target were hits. A number with no mark means an inactive call.

How the values were obtained:
Experiment in all cases: log2 fold change, soluble protein after heating vs DMSO (PISA); higher = thermal stabilisation; K562 cells, 10 uM, 30 min; active = over 0.2 and 3.5 SD of the protein, either way, in both replicates (recomputed)
bafetinib = compound: Cc1ccc(NC(=O)c2ccc(CN3CC[C@H](N(C)C)C3)c(C(F)(F)F)c2)cc1Nc1nccc(-c2cncnc2)n1 [bafetinib]
In short: (§1)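 K562 cells at 2×10^6 cells/mL were treated for 30 min with 10 μM compound, and aliquots were heated for 3 min over 48°C-58°C before pooling. Extraction used PBS with 0.5% NP-40 at 4°C, and soluble protein was the supernatant after 21,000xg for 90 min, measured by TMTpro 16plex LC-MS/MS with channel sums equalised. Thermal stability values, relative to control samples and from duplicates, are log2 fold changes.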

[1] = compound: Cc1cccc(CC(=O)N2CCc3c2ccc(-c2cn(C)c4ncnc(N)c24)c3F)n1
In short: as §1

nilotinib = compound: Cc1cn(-c2cc(NC(=O)c3ccc(C)c(Nc4nccc(-c5cccnc5)n4)c3)cc(C(F)(F)F)c2)cn1 [nilotinib]
In short: as §1

[2] = compound: Cc1nc(Nc2n[nH]c3c2CN(C(=O)N[C@H](CN(C)C)c2ccccc2)C3(C)C)c2sccc2n1
In short: as §1

dasatinib = compound: Cc1nc(Nc2ncc(C(=O)Nc3c(C)cccc3Cl)s2)cc(N2CCN(CCO)CC2)n1 [dasatinib]
In short: as §1

[3] = compound: Cc1ncc(-c2ccnc(Nc3ccc(S(C)(=O)=O)cc3)n2)n1C(C)C
In short: as §1

[4] = compound: Cn1cc(-c2ccc3c(c2)CCN3C(=O)Cc2cccc(C(F)(F)F)c2)c2c(N)ncnc21
In short: as §1

[5] = compound: Cn1cc(-c2ccc3nnc(C(F)(F)c4ccc5ncccc5c4)n3n2)cn1
In short: as §1

tipifarnib = compound: Cn1cncc1[C@@](N)(c1ccc(Cl)cc1)c1ccc2c(c1)c(-c1cccc(Cl)c1)cc(=O)n2C [tipifarnib]
In short: as §1

mubritinib = compound: FC(F)(F)c1ccc(/C=C/c2nc(COc3ccc(CCCCn4ccnn4)cc3)co2)cc1 [mubritinib]
In short: as §1

Sequence of UniProt O95926 (O95926 whole entry, looked up): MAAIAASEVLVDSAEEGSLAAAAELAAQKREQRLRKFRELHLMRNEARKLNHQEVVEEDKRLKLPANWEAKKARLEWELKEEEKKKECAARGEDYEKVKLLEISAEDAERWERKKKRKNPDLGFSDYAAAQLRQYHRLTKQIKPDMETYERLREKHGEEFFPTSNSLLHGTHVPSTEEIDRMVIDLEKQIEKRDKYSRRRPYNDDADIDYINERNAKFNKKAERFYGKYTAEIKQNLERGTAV
Sequence of UniProt Q15526 (Q15526 whole entry, looked up): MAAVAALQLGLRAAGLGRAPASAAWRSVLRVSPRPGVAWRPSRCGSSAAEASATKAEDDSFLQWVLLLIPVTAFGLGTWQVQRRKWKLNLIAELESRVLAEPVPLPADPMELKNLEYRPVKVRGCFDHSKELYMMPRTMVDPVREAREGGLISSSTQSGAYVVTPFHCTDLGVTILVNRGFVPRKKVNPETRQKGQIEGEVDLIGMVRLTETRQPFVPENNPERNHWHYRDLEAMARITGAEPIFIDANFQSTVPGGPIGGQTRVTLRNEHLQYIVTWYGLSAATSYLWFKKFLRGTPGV
Sequence of UniProt Q9Y5W9 (Q9Y5W9 whole entry, looked up): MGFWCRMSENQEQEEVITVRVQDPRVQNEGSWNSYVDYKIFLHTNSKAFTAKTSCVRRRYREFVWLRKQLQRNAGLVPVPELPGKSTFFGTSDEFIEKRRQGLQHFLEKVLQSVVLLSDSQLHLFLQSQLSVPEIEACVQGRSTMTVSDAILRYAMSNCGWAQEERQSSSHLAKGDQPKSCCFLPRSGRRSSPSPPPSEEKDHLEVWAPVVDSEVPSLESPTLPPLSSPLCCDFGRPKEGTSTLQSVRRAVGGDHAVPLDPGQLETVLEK
Sequence of UniProt O60749 (O60749 whole entry, looked up): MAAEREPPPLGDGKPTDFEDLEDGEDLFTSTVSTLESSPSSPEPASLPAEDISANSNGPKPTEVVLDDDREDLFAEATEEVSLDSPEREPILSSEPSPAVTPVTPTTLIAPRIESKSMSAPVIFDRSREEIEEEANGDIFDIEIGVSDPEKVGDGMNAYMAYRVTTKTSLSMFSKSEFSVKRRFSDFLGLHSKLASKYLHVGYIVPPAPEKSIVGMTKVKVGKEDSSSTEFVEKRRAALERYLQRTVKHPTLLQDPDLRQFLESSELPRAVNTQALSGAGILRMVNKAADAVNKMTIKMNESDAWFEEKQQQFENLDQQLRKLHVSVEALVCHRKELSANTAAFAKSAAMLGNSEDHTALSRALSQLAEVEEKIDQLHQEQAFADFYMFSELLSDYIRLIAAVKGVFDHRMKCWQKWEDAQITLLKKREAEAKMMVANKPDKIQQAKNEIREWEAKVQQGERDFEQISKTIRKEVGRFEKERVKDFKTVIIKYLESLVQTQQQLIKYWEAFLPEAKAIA
Sequence of UniProt O00506 (O00506 whole entry, looked up): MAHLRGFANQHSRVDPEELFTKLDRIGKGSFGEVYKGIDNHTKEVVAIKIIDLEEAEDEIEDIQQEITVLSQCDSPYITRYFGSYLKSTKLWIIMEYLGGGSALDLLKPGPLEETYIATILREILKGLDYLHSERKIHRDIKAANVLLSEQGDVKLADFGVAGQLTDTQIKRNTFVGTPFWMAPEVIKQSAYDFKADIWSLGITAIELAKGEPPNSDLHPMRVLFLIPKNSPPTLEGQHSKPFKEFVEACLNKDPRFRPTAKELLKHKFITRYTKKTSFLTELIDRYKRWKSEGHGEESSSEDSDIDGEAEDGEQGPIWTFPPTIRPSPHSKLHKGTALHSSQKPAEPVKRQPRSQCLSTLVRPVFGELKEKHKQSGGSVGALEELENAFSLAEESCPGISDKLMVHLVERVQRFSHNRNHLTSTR
Sequence of UniProt Q9Y5J6 (Q9Y5J6 whole entry, looked up): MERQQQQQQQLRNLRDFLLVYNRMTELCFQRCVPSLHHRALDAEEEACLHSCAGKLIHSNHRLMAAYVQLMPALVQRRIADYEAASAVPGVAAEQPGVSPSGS
Sequence of UniProt O60493 (O60493 whole entry, looked up): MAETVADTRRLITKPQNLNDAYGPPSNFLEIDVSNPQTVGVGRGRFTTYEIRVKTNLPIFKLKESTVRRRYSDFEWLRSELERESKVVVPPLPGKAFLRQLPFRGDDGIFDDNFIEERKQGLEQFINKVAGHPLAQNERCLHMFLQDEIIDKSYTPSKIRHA
Sequence of UniProt O95359 (O95359 whole entry, looked up): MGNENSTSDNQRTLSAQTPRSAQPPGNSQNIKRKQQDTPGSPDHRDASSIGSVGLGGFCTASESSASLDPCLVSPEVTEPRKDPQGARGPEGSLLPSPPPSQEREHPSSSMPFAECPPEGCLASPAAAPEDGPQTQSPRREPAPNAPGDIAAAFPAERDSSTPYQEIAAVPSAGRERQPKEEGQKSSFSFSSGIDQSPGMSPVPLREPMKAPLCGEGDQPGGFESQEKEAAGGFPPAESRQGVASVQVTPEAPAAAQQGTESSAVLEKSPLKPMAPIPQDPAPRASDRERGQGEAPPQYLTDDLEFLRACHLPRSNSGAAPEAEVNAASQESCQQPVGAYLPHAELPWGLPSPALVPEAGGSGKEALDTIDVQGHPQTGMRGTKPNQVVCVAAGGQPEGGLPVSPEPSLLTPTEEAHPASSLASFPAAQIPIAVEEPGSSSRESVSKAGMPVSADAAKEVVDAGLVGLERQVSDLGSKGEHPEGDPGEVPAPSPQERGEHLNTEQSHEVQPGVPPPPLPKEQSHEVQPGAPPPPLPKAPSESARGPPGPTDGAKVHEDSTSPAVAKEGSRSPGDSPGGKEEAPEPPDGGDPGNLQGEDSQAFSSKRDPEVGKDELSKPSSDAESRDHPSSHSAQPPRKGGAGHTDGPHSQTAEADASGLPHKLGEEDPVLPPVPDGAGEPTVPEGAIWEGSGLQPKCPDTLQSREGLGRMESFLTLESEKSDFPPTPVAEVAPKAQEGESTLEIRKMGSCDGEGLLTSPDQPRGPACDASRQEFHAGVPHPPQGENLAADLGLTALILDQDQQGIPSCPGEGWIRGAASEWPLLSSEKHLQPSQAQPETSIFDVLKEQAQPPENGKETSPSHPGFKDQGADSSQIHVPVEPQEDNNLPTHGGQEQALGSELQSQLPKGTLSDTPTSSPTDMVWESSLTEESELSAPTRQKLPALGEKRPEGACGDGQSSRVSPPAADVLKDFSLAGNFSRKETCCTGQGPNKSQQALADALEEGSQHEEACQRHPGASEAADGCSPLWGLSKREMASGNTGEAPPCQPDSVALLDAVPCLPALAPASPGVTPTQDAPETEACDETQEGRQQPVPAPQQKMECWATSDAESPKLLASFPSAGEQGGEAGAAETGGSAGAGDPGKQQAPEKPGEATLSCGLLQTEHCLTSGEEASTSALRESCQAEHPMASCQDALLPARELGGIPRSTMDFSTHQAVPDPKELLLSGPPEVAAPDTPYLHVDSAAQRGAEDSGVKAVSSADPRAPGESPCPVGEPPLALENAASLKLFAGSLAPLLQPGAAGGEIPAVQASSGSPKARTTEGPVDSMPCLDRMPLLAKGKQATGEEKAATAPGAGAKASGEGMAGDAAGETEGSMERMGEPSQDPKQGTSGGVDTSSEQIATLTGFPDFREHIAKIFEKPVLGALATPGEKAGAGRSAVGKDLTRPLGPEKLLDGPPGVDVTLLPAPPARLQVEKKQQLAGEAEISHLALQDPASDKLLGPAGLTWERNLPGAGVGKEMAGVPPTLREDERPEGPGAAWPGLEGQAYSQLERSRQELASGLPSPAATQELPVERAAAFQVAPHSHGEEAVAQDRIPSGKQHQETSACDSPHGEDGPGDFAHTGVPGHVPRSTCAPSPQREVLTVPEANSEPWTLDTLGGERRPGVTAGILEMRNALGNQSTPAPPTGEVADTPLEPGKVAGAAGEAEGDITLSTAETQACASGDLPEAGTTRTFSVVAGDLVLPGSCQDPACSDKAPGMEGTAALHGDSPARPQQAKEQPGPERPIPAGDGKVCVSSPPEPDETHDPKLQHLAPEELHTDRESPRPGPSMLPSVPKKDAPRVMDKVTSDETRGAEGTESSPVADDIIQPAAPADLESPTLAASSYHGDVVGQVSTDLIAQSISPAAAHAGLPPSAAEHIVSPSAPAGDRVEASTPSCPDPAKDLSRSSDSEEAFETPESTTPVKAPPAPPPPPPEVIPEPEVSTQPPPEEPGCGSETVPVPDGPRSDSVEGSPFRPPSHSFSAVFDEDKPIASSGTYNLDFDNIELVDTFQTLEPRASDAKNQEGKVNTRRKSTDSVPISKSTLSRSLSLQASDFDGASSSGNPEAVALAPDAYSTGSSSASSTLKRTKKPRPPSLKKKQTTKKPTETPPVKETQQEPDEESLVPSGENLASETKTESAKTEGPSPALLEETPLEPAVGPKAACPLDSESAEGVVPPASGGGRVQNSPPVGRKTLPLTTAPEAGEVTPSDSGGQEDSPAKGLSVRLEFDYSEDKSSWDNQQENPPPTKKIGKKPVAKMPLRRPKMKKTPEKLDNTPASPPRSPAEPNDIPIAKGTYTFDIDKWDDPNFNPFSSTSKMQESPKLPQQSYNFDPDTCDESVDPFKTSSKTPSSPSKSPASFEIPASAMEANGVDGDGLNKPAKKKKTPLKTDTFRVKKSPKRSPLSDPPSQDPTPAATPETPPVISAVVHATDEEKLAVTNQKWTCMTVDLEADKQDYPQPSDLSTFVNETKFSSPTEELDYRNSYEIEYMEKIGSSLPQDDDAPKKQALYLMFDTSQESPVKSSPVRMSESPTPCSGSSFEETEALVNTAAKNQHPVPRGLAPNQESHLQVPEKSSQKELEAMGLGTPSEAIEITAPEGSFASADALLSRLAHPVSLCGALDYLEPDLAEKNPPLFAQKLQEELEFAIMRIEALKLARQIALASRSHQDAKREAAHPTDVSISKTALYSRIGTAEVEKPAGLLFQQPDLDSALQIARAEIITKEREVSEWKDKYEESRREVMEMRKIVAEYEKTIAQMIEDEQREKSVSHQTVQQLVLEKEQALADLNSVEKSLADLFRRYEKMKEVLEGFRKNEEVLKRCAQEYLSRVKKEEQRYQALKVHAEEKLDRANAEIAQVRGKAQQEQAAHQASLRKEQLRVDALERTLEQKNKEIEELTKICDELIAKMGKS

Row | Target | log2 fold change (bafetinib) | log2 fold change [1] | log2 fold change (nilotinib) | log2 fold change [2] | log2 fold change (dasatinib) | log2 fold change [3] | log2 fold change [4] | log2 fold change [5] | log2 fold change (tipifarnib) | log2 fold change (mubritinib)
1 | SP1 (UniProt P08047) | -0.041 | -0.006 | 0.005 | -0.003 | -0.005 | -0.02 | -0.018 | 0.091 | 0.01 | -0.023
2 | TACC2 (UniProt O95359) | -0.044 | 0.011 | 0.027 | 0.073 | 0.059 | 0.008 | -0.001 | -0.003 | 0.029 | -0.006
3 | STK25 (UniProt O00506) | -0.015 | -0.055 | -0.083 | 0.257 (active) | -0.133 | -0.033 | 0.008 | 0.007 | 0.042 | -0.013
4 | SNX2 (UniProt O60749) | -0.153 | 0.088 | -0.168 | 0 | -0.134 | -0.275 | 0.101 | 0.021 | -0.056 | 0.044
5 | SRSF9 (UniProt Q13242) | 0.166 | -0.02 | 0.014 | 0.05 | 0.422 | 0.001 | -0.377 | -0.129 | 0.298 | -0.189
6 | SLC7A6 (UniProt Q92536) | 0.042 | 0.029 | 0.046 | 0.008 | 0.04 | -0.007 | 0.024 | -0.087 | -0.016 | 0.049
7 | STARD3NL (UniProt O95772) | 0.011 | -0.008 | -0.007 | 0.027 | 0.075 | -0.001 | -0.048 | 0.025 | -0.064 | -0.006
8 | SMG1 (UniProt Q96Q15) | 0.059 | -0.012 | 0.03 | -0.061 | -0.266 | -0.015 | -0.035 | 0.023 | -0.098 | 0.064
9 | SLK isoform 2 (UniProt Q9H2G2) | -0.032 | -0.076 | -0.041 | -0.169 | -0.085 | 0.015 | -0.289 (active) | 0.004 | -0.018 | 0.026
10 | SLC7A6OS (UniProt Q96CW6) | -0.062 | 0.15 | -0.019 | -0.035 | 0.004 | -0.031 | 0.026 | -0.13 | 0.06 | 0.058
11 | SURF1 (UniProt Q15526) | -0.184 | -0.042 | -0.065 | 0.028 | -0.028 | 0.011 | 0.021 | 0.019 | -0.061 | 0.042
12 | TIMM10B (UniProt Q9Y5J6) | 0.4 | -0.138 | 0.006 | -0.04 | 0.138 | -0.052 | 0.01 | 0.224 | -0.001 | 0.065
13 | SLC25A38 (UniProt Q96DW6) | -0.08 | -0.03 | -0.03 | 0.023 | 0.143 | -0.114 | 0.022 | 0.019 | 0.043 | 0.052
14 | SRSF2 (UniProt Q01130) | 0.02 | -0.062 | 0.007 | -0.541 (active) | 0.074 | 0.034 | -0.058 | 0 | 0.085 | -0.011
15 | STAT6 (UniProt P42226) | 0.027 | 0.502 (active) | -0.082 | -0.181 | -0.115 | 0.155 | -0.099 | -0.042 | -0.164 | 0.179
16 | SNX11 (UniProt Q9Y5W9) | -0.259 | 0.081 | -0.033 | -0.108 | -0.022 | -0.44 (active) | 0.077 | 0.002 | 0.178 | -0.015
17 | SRSF7 (UniProt Q16629) | 0.073 | -0.055 | 0.156 | -0.642 (active) | 0.171 | 0.044 | -0.177 | -0.126 | 0.181 | -0.128
18 | TBCD (UniProt Q9BTW9) | -0.064 | 0.029 | -0.101 | -0.078 | -0.086 | -0.025 | 0.007 | 0.025 | -0.038 | -0.039
19 | TIMM13 (UniProt Q9Y5L4) | 0.086 | 0.156 | 0.018 | -0.017 | 0 | 0.035 | 0.07 | -0.003 | -0.111 | 0.005
20 | STXBP2 isoform 3 (UniProt Q15833) | 0.088 | 0.096 | -0.099 | -0.147 | -0.131 | -0.014 | 0.073 | 0.086 | -0.086 | 0.164
21 | STAT5B (UniProt P51692) | -0.056 | 0.109 | -0.218 | -0.432 | -0.443 (active) | 0.162 | 0.07 | 0.08 | -0.163 | 0.308
22 | SYMPK (UniProt Q92797) | -0.027 | 0.036 | -0.192 | -0.001 | -0.156 | 0.037 | -0.017 | -0.043 | -0.152 | 0.015
23 | SPART (UniProt Q8N0X7) | -0.041 | -0.024 | -0.047 | -0.006 | -0.117 | 0.051 | -0.025 | 0.059 | -0.077 | 0.063
24 | TERF2IP (UniProt Q9NYB0) | -0.051 | -0.008 | -0.006 | -0.163 | -0.028 | -0.128 | -0.078 | -0.033 | 0.074 | -0.014
25 | SP100 isoform 4 (UniProt P23497) | -0.047 | -0.056 | -0.02 | -0.061 | -0.054 | -0.057 | 0.02 | 0.026 | -0.087 | 0.043
26 | SNX3 (UniProt O60493) | 0.01 | 0.032 | -0.034 | 0.035 | -0.163 | -0.339 (active) | -0.03 | 0.001 | 0.019 | -0.108
27 | TBRG4 (UniProt Q969Z0) | -0.137 | -0.035 | -0.027 | -0.291 | -0.513 | 0.006 | 0.095 | 0.003 | -0.317 | -0.277
28 | TJP2 isoform 7 (UniProt Q9UDY2) | 0.05 | 0.149 | 0.014 | -0.207 | -0.191 | -0.025 | 0.009 | 0.014 | -0.094 | 0.002
29 | SYF2 (UniProt O95926) | -0.198 | 0.021 | -0.017 | 0.25 | 0.119 | 0.308 | -0.193 | -0.021 | 0.027 | -0.002
30 | SNRPB2 (UniProt P08579) | -0.034 | -0.081 | 0.04 | 0.048 | 0.075 | 0.135 | -0.116 | -0.025 | 0.084 | 0.045
